# Compound activity from PubChem.
# The list is not random: actives were taken first. Their share in the collection is about 1.6%.
# NPSR antag – antagonists of human neuropeptide S receptor cAMP signaling | 220,000 compounds, 1% hits | Q6W5P4 | Potency, µM (doses to about 38.3 µM), for the others: at the top dose activity change, negative = inhibition, usual class: inhibitors | CHO-NPSR cells, cAMP TR-FRET, antagonist mode; further: potency means the concentration at half of the fitted maximal effect; on the % scale 0 is the no-effect control and ±100 the full control effect; nearly all actives have a fitted effect of over 50% in size
# Target sequence (Q6W5P4 whole entry, looked up): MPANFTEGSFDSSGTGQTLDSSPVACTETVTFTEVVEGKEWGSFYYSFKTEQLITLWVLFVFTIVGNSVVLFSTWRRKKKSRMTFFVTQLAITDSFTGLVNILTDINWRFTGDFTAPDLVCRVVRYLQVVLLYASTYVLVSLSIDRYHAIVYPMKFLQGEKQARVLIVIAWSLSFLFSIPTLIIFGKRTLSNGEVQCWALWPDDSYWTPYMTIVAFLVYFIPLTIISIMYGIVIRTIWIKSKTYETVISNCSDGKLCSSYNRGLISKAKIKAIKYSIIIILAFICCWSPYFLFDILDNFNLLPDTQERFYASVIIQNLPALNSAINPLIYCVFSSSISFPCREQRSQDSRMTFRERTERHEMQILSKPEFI
# IMPase Li inh – membrane-permeable IMPase blocker, potentiated with lithium. CHO-M1 cells, IP1 TR-FRET (IP-One), carbachol + lithium. Potency, µM (top dose mostly 59.4 µM), without a hit: at the top dose activity, negative = IMPase inhibition, usual class: inhibitors. 210,000 compounds, 0.35% hits;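 further: IP1 builds up when IMPase is blocked and the TR-FRET signal falls; potency means the concentration at half of the fitted maximal effect; plate controls were basal vehicle for no effect and high inhibitor control for full effect; nearly all actives have a fitted effect of over 50% in size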
#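 Lithium-sensitised IP1 accumulation assay; M1-expressing CHO cells treated 30 min at 37C with compound. Competitive antibody detection by time-resolved FRET followed a 10 min room-temperature lysis step.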
# HTT ATP protect – Huntington cell model cytoprotection by ATP luminescence | PC12 HTT-Q103 induced, cytoprotection, ATP luminescence, 40 h | 230,000 compounds, 0.14% hits | Potency, µM (highest dose often 56.4 µM), without a hit: cytoprotection (ATP increase), hits mostly activators; further: potency means the concentration at half of the fitted maximal effect; % of control where 0% means no effect; nearly all actives have a fitted effect of over 45% in size
#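 ATP quantification (ATPlite) reports survival of PC12 cells in which tebufenozide, 100 nM final, switches on Htt exon 1 with 103 glutamines linked to GFP; compounds are titrated.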
# LMNA splice mod – modulators of lamin A splicing; HeLa LMNA splicing GFP/RFP minigene ratio, 48 h; Potency, µM (highest dose often 46.1 µM), inactives show at the highest dose ratio change, negative = inhibition, actives largely listed as inhibitors; AID 1487; 200,000 compounds, 0.01% hits; active means well fitted inhibition curve with a large enough effect in the signal ratio, with a control signal flat, not every such curve was filed as active; inconclusive means small, poorly fitted or top-dose-only effect, or effect the other way, or a change in a side signal; the % refers to the signal ratio; further: potency means the concentration at half of the fitted maximal effect; on the % scale 0 is the no-effect control and ±100 the full control effect
#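 Read-out is the ratio of GFP to DsRed2 object intensity, acquired by 488 nm laser-scanning cytometry on HeLa lamin A-EGFP minigene reporter cells. Compound incubation 48 hrs at 37 °C in Opti-MEM with 2% FBS; DMSO 0.5% final.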
# HTT aggregate – reduces HttQ103-GFP aggregates in PC12 cells; 220,000 compounds, 1.1% hits; PC12 HttQ103-GFP aggregates, Acumen cytometry, 40 h; Potency, µM (top dose mostly 46.1 µM), without a hit: top-dose activity change, negative = inhibition, actives largely listed as inhibitors; further: potency means the concentration at half of the fitted maximal effect; on the % scale 0 is the no-effect control and ±100 the full control effect; nearly all actives have a fitted effect of over 60% in size
#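 Huntingtin Q103 exon 1–GFP aggregates in induced PC12 cells (100 nM tebufenozide) were quantified by cytometry from lysates, with compounds dosed in titration.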
# IMPase cell inh – membrane-permeable compound that blocks inositol monophosphatase; P97697; CHO-M1 cells, IP1 accumulation, HTRF TR-FRET ratio; inhibition (IP1 accumulation), % at 46.1 µM; 120,000 tested, under 10 active; AID 901; active means well fitted curve in the direction sought with a large enough effect in the signal ratio, not every such curve was filed as active; inconclusive means small, poorly fitted or top-dose-only effect, or a change in a side signal; inactive means no such curve, though single readings can be large or run the other way; the % refers to the signal ratio;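 further: cells stimulated with carbachol in lithium chloride buffer; plate controls were DMSO basal wells for no effect and reference inhibitor wells for full effect; higher means more IMPase inhibition seen as more IP1 and lower FRET ratio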
# Target sequence (P97697 whole entry, looked up): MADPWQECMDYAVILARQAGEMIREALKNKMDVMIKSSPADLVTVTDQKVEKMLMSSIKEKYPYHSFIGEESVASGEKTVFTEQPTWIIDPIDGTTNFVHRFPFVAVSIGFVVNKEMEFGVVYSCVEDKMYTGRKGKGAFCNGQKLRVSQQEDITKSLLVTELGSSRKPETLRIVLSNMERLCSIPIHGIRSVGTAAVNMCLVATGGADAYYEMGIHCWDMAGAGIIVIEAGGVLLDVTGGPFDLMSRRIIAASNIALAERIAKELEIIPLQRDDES
#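 In this qHTS, compounds (final up to 46 uM) act on CHO-M1 cells that are then activated through the M1 receptor with carbachol, in pH 7.4 buffer containing 50 mM LiCl, for 30 min. IP1 accumulation is quantified by the IP-One immunoassay.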
# The depositor's hits bear a star; ? = inconclusive; nt = no result shown; ! = not active in a repeat; [ ] = dose if it differs, or a comment. Unless noted, the call rests on the fitted dose curve; in most records, active means well fitted curve in the direction sought with a large enough effect; inconclusive means small, poorly fitted or top-dose-only effect, or another doubt; inactive means no such curve, though single readings can be large; an effect the other way counts as inactive or inconclusive.
SMILES,NPSR antag,IMPase Li inh,HTT ATP protect,LMNA splice mod,HTT aggregate,IMPase cell inh
O=C(Nc1ccc(N2CCCC2)c(Cl)c1)c1ccc([N+](=O)[O-])o1,7.9µM*,23%,?,nt,-15%,nt
COC(=O)[C@@]1(Cc2ccccc2-c2ccco2)C=C[C@H](C)[C@@H](c2ccccc2)N1C(=O)C(F)(F)F,nt,25%,10µM*,nt,nt,nt
N[C@@H]1C=CC=C(C(=O)O)C1,nt,nt,4%[1.9 µM],nt,nt,1
O=C(c1ccc(S(=O)(=O)Cc2cc(F)ccc2F)c([N+](=O)[O-])c1)N1CCCCC1,13%,20%,-7%[10 µM],?,13µM*,19
CCCCCCCCCCCCCC(=O)OCC(COP(=O)([O-])OCC[N+](C)(C)C)OC(=O)CCCCCCCCCCCCC (stereo not given),nt,nt,1%,nt,-4%,nt
O=C(NC(c1ccccc1)c1cc(Cl)c2cccnc2c1O)c1cccnc1 (stereo not given),-18%,-7%,-88%[10 µM],-16%,4µM*,nt
CC1(C)CC[C@]2(C(=O)O)CC[C@]3(C)C(=CC[C@@H]4[C@@]5(C)CC[C@H](O)C(C)(C)[C@@H]5CC[C@@]43C)[C@@H]2C1,nt,nt,2%,nt,nt,nt
Cc1ccc(-n2c(=O)[nH]c3c(oc4ccccc43)c2=O)cc1,-21%,-5%,-45%,1%[9.22 µM],?,nt
CC(C)(C)c1ccc(CN2CCN([C@H](c3ccccc3)c3ccc(Cl)cc3)CC2)cc1,nt,4%,-120%,?,4%,nt
CC(C)CCn1c(Oc2ccc(Cl)cc2)nc2c1c(=O)n(C)c(=O)n2C,?,14%[38.3 µM],14%,-5%,-17%,2
O=C(NCC(c1cccnc1)N1CCOCC1)NC1CCCCC1 (stereo not given),13%,-3%,0%,nt,-7%,nt
CCCCC[n+]1cccc2c3ccccc3ccc21,6%,4%,-97%,nt,2.5µM*,nt
C[C@@H](O)[C@H]1C(=O)N2C(C(=O)O)=C(S[C@@H]3CN[C@H](CNS(N)(=O)=O)C3)[C@H](C)[C@H]12,nt,nt,20%,nt,-1%,nt
CC(C)NS(=O)(=O)c1ccc(OCC(=O)N2CCN(c3ccccc3)CC2)cc1,-4%,1%,4%[10 µM],-20%[46 µM],-1%[9.22 µM],nt
C[C@@]12C[C@H](O)C3[C@H](CCC4=CC(=O)CC[C@]43C)[C@H]1CC[C@@H]2c1csc(N)n1 (stereo not given in full),nt,14%,nt,nt,nt,nt
COc1ccc(Oc2cnc3ccccc3n2)cc1,?,-2%,-30%,11%[46 µM],11µM*,nt
CN(C1CCCCC1)S(=O)(=O)c1ccc(NC(=O)C2CCCCC2)cc1,?,33%[38.3 µM],-33%[10 µM],?,1.8µM*,-8
Cc1cc(C(N)=O)c2ccccc2n1,5%[46.1 µM],-5%[38.3 µM],-26%,9%,-3%,-3
O=C(COc1ccc(Cl)cc1)Nc1ncc([N+](=O)[O-])s1,-16%,16%,-59%,?,13µM*,nt
O=C(O)c1ccc(CO)o1,nt,-12%,-2%,nt,nt,nt
CCOC(=O)c1c(-c2cccc([N+](=O)[O-])c2)csc1NC(=O)C1CC1,-28%[46.1 µM],11%[38.3 µM],-14%,-8%,26%,12
CN(C)C(=O)c1ccc(-c2ccc3ncnc(N4CCOCC4)c3c2)cc1,nt,27%,-89%,?,nt,nt
COc1cc2nc(N3CCN(C(=O)OCc4ccccc4)[C@H](C(=O)NC(C)(C)C)C3)nc(N)c2cc1OC,nt,nt,5%[1.9 µM],nt,nt,10
CN(C(=O)CSc1nc2ccc(Br)cc2c(=O)n1Cc1ccco1)C1CCS(=O)(=O)C1 (stereo not given),38%,nt,6%[10 µM],?,1%[9.22 µM],nt
CCc1ccc(/C=C2\Oc3c(ccc(O)c3CN3CCN(C)CC3)C2=O)cc1,10µM*,nt,-26%[10 µM],nt,-11%[9.22 µM],nt
SMILES,NPSR antag,IMPase Li inh,HTT ATP protect,LMNA splice mod,HTT aggregate,IMPase cell inh
Cc1nc2scc(-c3ccc(C(C)(C)C)cc3)c2c(=O)n1N,-33%,16%,-76%,10%[9.22 µM],?,nt
O=S(=O)(O)C(c1ccccc1)[C@@H](O)c1ccccc1 (stereo not given in full),nt,-4%,nt,nt,nt,nt
Cn1c(=O)n(C)c2cc(NS(=O)(=O)c3ccc(C(C)(C)C)cc3)ccc21,-6%,9%,6%[10 µM],nt,13%[9.22 µM],nt
O=C1c2ccccc2C(=O)c2c(NCCCN(CCO)CCO)cccc21,13µM*,25%,-154%,?,?,nt
NC(C(=O)O)c1ccc(P(=O)(O)O)cc1 (stereo not given),nt,-3%,5%,nt,nt,nt
Cc1nc(SCC(=O)NCCc2ccccc2)c2oc3ccccc3c2n1,?,6.3µM*,-19%,-3%[0.0737 µM],-1%,0
Cc1nc(NCc2ccccc2)c2nc(-c3ccccc3)n(CCN3CCCCC3)c2n1,nt,10%,-69%,nt,nt,nt
C=C(CC(=O)O)C(=O)O (tested in a mixture with another compound),nt,-1%,-13%[10 µM],nt,nt,nt
CO/N=C/c1ccc(N2CCN(C(=O)c3cccc(C(F)(F)F)c3)CC2)c([N+](=O)[O-])c1,-24%[46.1 µM],19%,12%[10 µM],?,?,13
Cc1ccccc1NS(=O)(=O)c1ccc2[nH]cc(C(=O)N3CCCC3)c(=O)c2c1,nt,nt,nt,-7%[46 µM],nt,nt
COc1cc2nc(N3CCN(C(=O)OCc4ccccc4)C(C(=O)NC(C)(C)C)C3)nc(N)c2cc1OC (stereo not given),13µM*,16%,nt,?,nt,nt
CC(CCC(=O)O)C1CCC2C3CC(O)[C@@H]4CC(O)CC[C@]4(C)C3CC[C@@]12C (stereo not given in full),nt,12%,nt,2%,nt,nt
Cc1ccc(C2NS(=O)(=O)N=C2N)cc1 (stereo not given),-10%[46.1 µM],23%[38.3 µM],8%,-23%,4%,0
O=C(O)c1ccc(CS(=O)c2cccc(C(F)(F)F)c2)o1 (stereo not given),-8%[46.1 µM],19%[38.3 µM],-13%[0.074 µM],?,13µM*,10
Oc1ccccc1CNc1cnc2ccccc2c1,-15%[46.1 µM],3%,14%[10 µM],?,35µM*,2
COC(=O)c1ccc(Oc2c(C)oc3c(CN4CCN(C)CC4)c(O)ccc3c2=O)cc1,0%[46.1 µM],13µM*,-1%,3%,20%,-3
Cc1cccc(C(=O)CC(=O)c2cc(Cl)ccc2O)c1,?,23%[38.3 µM],-45%,?,13µM*,-1
S=c1nc(-c2ccccc2)n(Cc2ccco2)c2c1CCCC2,-6%[46.1 µM],13µM*,-16%,10%,22%,4
Cc1ccc(C(=O)NNC(=O)CCCN2C(=O)/C(=C/c3ccccc3Cl)SC2=S)cc1,19%,-1%,nt,-24%,35µM*,2
CO[C@@H]1COC(=O)C/C=C\[C@@H](C)[C@H](OC)COC(=O)[C@H](COCc2ccccc2)NC(=O)C/C=C\[C@H]1C,nt,nt,3.2µM*,nt,nt,nt
